# Reference: PubChem BioAssay (NCATS)
# Inconclusive results are not listed. A number with no mark means an inactive call. Calls come from the whole dose curve; as a rule, active = well fitted inhibition curve with a large enough effect; inconclusive = small, poorly fitted or top-dose-only effect; inactive = flat fitted curve, though single readings scatter.
# Target: Calcium and integrin-binding protein 1 (Homo sapiens) (UniProt Q99828)
# Test: Primary qHTS for Identification of Calcium Integrin Binding Protein 1 (CIB1) Competitor (AID 1508620);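 note: GST tagged CIB1 binding a fluorescein labelled alphaIIb integrin peptide tracer; top concentration of the series differs between compounds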
# Settings: CIB1-GST / FITC-alphaIIb peptide fluorescence polarization; series mostly up to 114 µM; activity change, negative = inhibition: at the top concentration
# How it was run: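 Fluorescence polarization competition: CIB1-GST (1 uM final) preincubated with compound 15 min at room temperature, then FITC-labeled alphaIIb peptide (100 nM final) added for another 15 min. Polarization read at Ex 480/Em 540.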
# % is set by controls: 0 for no effect and ±100 for the full control effect.
# Chain of Calcium and integrin-binding protein 1 (Homo sapiens) (Q99828 whole entry, looked up): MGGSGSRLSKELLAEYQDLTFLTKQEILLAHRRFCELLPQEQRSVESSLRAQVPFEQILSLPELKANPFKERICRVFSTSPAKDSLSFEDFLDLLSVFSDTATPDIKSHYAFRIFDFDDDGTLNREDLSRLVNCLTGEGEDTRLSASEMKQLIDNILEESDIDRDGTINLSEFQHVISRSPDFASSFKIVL
row,Compound,"activity change, negative = inhibition"
1,COC(=O)C1=CO[C@@H](O[C@@H]2O[C@H](CO)[C@@H](O)[C@H](O)[C@H]2O)[C@H]2[C@@H]1C=C[C@@]21C=C([C@H](C)O)C(=O)O1,4.48% [at 57.7 µM]
2,C[C@@]1(O)[C@H](O)[C@@H](CO)O[C@H]1n1ccc(N)nc1=O,0.936%
3,C=C[C@H]1[C@H](O[C@@H]2O[C@H](CO)[C@@H](O)[C@H](O)[C@H]2O)OC=C(C(=O)OC)[C@H]1CCOC(=O)c1cc(O)c(O)c(O)c1,0.657% [at 57.7 µM]
4,CC(C)(C)c1cc(Br)cc([C@H](CC(=O)O)NC(=O)CNC(=O)c2cc(O)cc(NC3=NCC(O)CN3)c2)c1 (stereo partly drawn),5.6%
5,CC1=C(C(=O)O)/C(=C\CO[C@@H]2O[C@H](CO)[C@@H](O)[C@H](O)[C@H]2O)C(OC(=O)/C=C/c2ccc(O)cc2)C1 (stereo partly drawn),-3.79% [at 57.7 µM]
6,COc1ccc(C[C@H](N)C(=O)N[C@@H]2[C@H](O)[C@H](n3cnc4c(N(C)C)ncnc43)O[C@@H]2CO)cc1,-1.97%
7,C=C1CCC2C(C(C)(C)O)CCC2(C)CC(O)C(=C)CCC1O (stereo not drawn),1.59% [at 57.7 µM]
8,C[C@@H]1O[C@@H](O[C@H]2[C@H](O)[C@@H](O)[C@H](OC3CCC4(C)C5CCC(C)(C(CO)OC6OC(CO)C(O)C(O)C6O)CC5=CCC4C3(C)C)O[C@@H]2CO)[C@H](O)[C@H](O)[C@H]1O (stereo partly drawn),0.947% [at 30.2 µM]
9,C=C[C@@H]1[C@H](O[C@@H]2O[C@H](CO)[C@@H](O)[C@H](O)[C@H]2O)OC=C(C(=O)O)[C@H]1CCOC(=O)/C=C/c1ccc(O)c(O)c1,-2.98% [at 57.7 µM]
10,CC(C)=CCC[C@](C)(O)[C@H]1CC[C@]2(C)[C@@H]1[C@H](O)CC1[C@@]3(C)CC[C@H](O)C(C)(C)[C@@H]3[C@@H](O[C@@H]3O[C@H](CO)[C@@H](O)[C@H](O)[C@H]3O[C@@H]3O[C@H](CO)[C@@H](O)[C@H](O)[C@H]3O)C[C@]12C (stereo partly drawn),0.05% [at 30.2 µM]
11,CC(=O)O[C@@H]1[C@@H](O)[C@H](O[C@H]2CC[C@]34C[C@]35CC[C@]3(C)[C@@H]([C@@]6(C)CC[C@@H](C(C)(C)O)O6)[C@@H](O)C[C@@]3(C)[C@@H]5C[C@H](O[C@@H]3O[C@H](CO)[C@@H](O)[C@H](O)[C@H]3O)[C@H]4C2(C)C)OC[C@H]1O,-9.24%
12,COc1c2c(c(CO)c3c1C(=O)OC3)OC1(C)CCC3(O)C(C)(C)OC(=O)CCC3(C)C1C2 (stereo not drawn),-6.54% [at 57.7 µM]
13,CCCCNc1ncc2c(-c3ccc(F)cc3)nn(CC3CCC(N)CC3)c2n1 (stereo not drawn),-5.27% [at 57.7 µM]
14,Cc1ccc(S(=O)(=O)c2ccc([N+](=O)[O-])o2)cc1,-19.7%
15,CC(C)=CCCC1(C)C=Cc2c(c(C)cc3c2[nH]c2ccccc23)O1 (stereo not drawn),2.95% [at 57.7 µM]
16,CC1(C)CC[C@]2(C(=O)O[C@@H]3O[C@H](CO)[C@@H](O)[C@H](O)[C@H]3O)CC[C@]3(C)C(=CCC4[C@@]5(C)CC[C@H](O[C@@H]6O[C@H](C(=O)O)[C@@H](O)[C@H](O[C@@H]7O[C@H](CO)[C@H](O)[C@H](O)[C@H]7O)[C@H]6O)C(C)(C)C5CC[C@]43C)C2C1 (stereo partly drawn),-4.49% [at 30.2 µM]
17,CC(C)(C)OC(=O)N1CCC(OCc2nc(-c3ccncc3)no2)CC1,7.12%
18,COC(=O)C1=CO[C@@H](O[C@@H]2O[C@H](CO)[C@@H](O)[C@H](O)[C@H]2O)[C@H]2[C@@H]1CC(OC)O[C@@H]2C (stereo partly drawn),-3.8% [at 57.7 µM]
19,CCNC(=O)C1OC(n2cnc3c(N)nc(NCCc4ccc(CCC(=O)O)cc4)nc32)C(O)C1O (stereo not drawn),-3.15%

row,Compound,"activity change, negative = inhibition"
1,CCC(COC)n1nnc2c(Nc3ccc(OC)cc3C)nc(C)cc21 (stereo not drawn),-0.591%
2,OCCc1ccc(O[C@@H]2O[C@H](CO)[C@@H](O)[C@H](O)[C@H]2O)cc1,2.6%
3,CC(=O)O[C@@H]1CC(C)=C2[C@H]1[C@H](C)CC[C@H]2/C=C(\C)C(=O)O,1.84%
4,O=C(Nc1ccc(-c2ccncc2)cc1)N[C@H](CO)c1ccccc1,-3.89%
5,O=C(c1cc2c(cc1F)OC(c1ccc(F)cc1)(c1ccc(Cl)cc1Cl)O2)N1CCOCC1 (stereo not drawn),3.44%
6,CC[C@H](CO)Nc1nc(NCc2ccc(-c3ccccn3)cc2)c2ncn(C(C)C)c2n1,4.8%
7,C=CC1(C)C=C2CCC3C(C)(C)C(O[C@@H]4O[C@@H](CO)[C@H](O)[C@H]4O)CCC3(C)C2CC1O[C@@H]1O[C@H](C)[C@H](O)[C@H](O)[C@H]1O (stereo partly drawn),-1.33% [at 57.7 µM]
8,Cn1c(=O)n(-c2ccc(C(C)(C)C#N)cc2)c2c3cc(C#Cc4cccnc4)ccc3ncc21,2.84% [at 57.7 µM]
9,O=C(O)COCCN1CCN([C@H](c2ccccc2)c2ccc(Cl)cc2)CC1,-7.68%
10,OC[C@H]1O[C@@H](OCCc2ccc(O)cc2)[C@H](O[C@@H]2OC[C@](O)(CO)[C@H]2O)[C@@H](O)[C@@H]1O,-1.35% [at 57.7 µM]
11,CC(=O)O[C@H]1C[C@@](O)(C(C)C)C2[C@@H](OC(=O)c3ccc(O)cc3)C[C@@]3(C)O[C@H]3C[C@]21C (stereo partly drawn),-0.705% [at 57.7 µM]
12,C=C1C[C@]23C[C@H]1CC[C@H]2[C@]1(C)CCC[C@@](C)(C(=O)O)[C@H]1[C@@H]3C(=O)O,0.176% [at 57.7 µM]
13,NC(=O)c1csc(C2OC(CO)C(O)C2O)n1 (stereo not drawn),-1.09%
14,CC(C)=CCC[C@](C)(O[C@@H]1O[C@H](CO[C@@H]2O[C@H](CO)[C@@H](O)[C@H](O)[C@H]2O)[C@@H](O)[C@H](O)[C@H]1O)C1CC[C@]2(C)[C@@H]1[C@H](O)CC1[C@@]3(C)CC[C@H](O[C@@H]4O[C@H](CO)[C@@H](O)[C@H](O)[C@H]4O[C@@H]4O[C@H](CO)[C@@H](O)[C@H](O)[C@H]4O)C(C)(C)[C@@H]3CC[C@]12C (stereo partly drawn),-0.481% [at 30.2 µM]
15,Cn1nnc(-c2ccc(-c3ccc(N4C[C@H](COP(=O)(O)O)OC4=O)cc3F)cn2)n1,-2.9%
16,O=C(O[C@H]1[C@@H]2C=CO[C@@H](O[C@@H]3O[C@H](CO)[C@@H](O)[C@H](O)[C@H]3O)[C@@H]2[C@@]2(CO)O[C@@H]12)c1ccccc1,-1.38% [at 57.7 µM]
17,O=S(=O)(c1ccc(S(=O)(=O)n2cnc3ccccc32)cc1)N1CCCCCC1,1.42% [at 57.7 µM]
18,COc1ccc2nc(S(=O)(=O)Cc3ncc(C)c(OC)c3C)[nH]c2c1,-3.71%
19,CC1CCC2(C=O)C(CO)=CCCC2C1(C)CC(=O)O (stereo not drawn),5%
